About 79,000 compounds went through this panel and 15% of them were active in at least one assay; those are over-represented in the sample as a whole. Rule as the data show it: active = growth inhibition above about 70%; inactive = the rest.
How the values were obtained:
[1] = NCI Yeast Anticancer Drug Screen. Data for the rad50 strain (AID 155);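 also: 0% = growth of vehicle-only cultures of the same strain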; conditions: S. cerevisiae rad50 strain growth inhibition; at 50.0 µM; active compounds read high
Procedure, shortened: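 Vehicle-treated cultures provide the reference for the growth inhibition reported for compound-exposed, repair-deficient yeast.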

[2] = NCI Yeast Anticancer Drug Screen. Data for the mec2-1 strain (AID 157); conditions: S. cerevisiae mec2-1 strain, at 50.0 µM, active compounds read high
Procedure, shortened: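 Growth inhibition is read against vehicle-treated controls after compound exposure of the mec2-1 yeast strain, which is defective in DNA damage repair or cell cycle control.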

[3] = NCI Yeast Anticancer Drug Screen. Data for the sgs1 mgt1 strain (AID 161);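 also: 0% = growth of cultures given vehicle only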; conditions: S. cerevisiae sgs1 mgt1 strain, at 50.0 µM, active compounds read high
Procedure, shortened: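 Percent growth inhibition was derived by comparing compound-exposed mutant yeast with vehicle-exposed cultures. The strain carries alterations in DNA damage repair.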

[4] = NCI Yeast Anticancer Drug Screen. Data for the cln2 rad14 strain (AID 165);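 also: 0% = growth equal to vehicle treated cultures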; conditions: S. cerevisiae cln2 rad14 strain, at 50.0 µM, active compounds read high
Procedure, shortened: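 Growth inhibition, relative to vehicle-treated controls, is the read-out. The test organism is a yeast strain with defined genetic alterations, cln2 rad14.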

[5] = NCI Yeast Anticancer Drug Screen. Data for the bub3 strain (AID 167); conditions: S. cerevisiae bub3 mutant strain, at 50.0 µM, active compounds read high
Procedure, shortened: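 Mutant yeast screening strain plus compound; vehicle-treated cultures serve as the 0% inhibition reference.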

[6] = NCI Yeast Anticancer Drug Screen. Data for the mlh1 rad18 strain (AID 175); conditions: S. cerevisiae mlh1 rad18 strain growth inhibition; at 50.0 µM; active compounds read high
Procedure, shortened: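 Cells of a genetically altered yeast strain, deficient in DNA damage repair, were treated with compound. Their growth was then compared with that of vehicle-treated cultures to give inhibition.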

Measured: growth inhibition

CC1=NN(c2cc(S(=O)(=O)O)ccc2Cl)C(=O)C1N=Nc1ccccc1 (stereo not drawn)
inactive: [1] -23.3% | [2] -26.2% | [3] -30.1% | [4] 12.3% | [5] -20.6% | [6] -24.8%

CCOc1ccc2c(c1)C(C)(C)CCC2(C)C
inactive: [1] 3.55% | [2] -7.75% | [3] -5.9% | [4] -38.5% | [5] 1.4% | [6] 6.05%

CCO/N=C(/CNC(=O)Oc1ccccc1)c1ccccc1
inactive: [1] 3.15% | [2] 0.75% | [3] -4.05% | [4] 28% | [5] 37.4% | [6] 9.45%

COc1ccc(/C(C)=N/OC(=O)c2sc3ccccc3c2Cl)cc1CN1CCOCC1
inactive: [1] -17.9% | [2] -23.9% | [3] -25.4% | [4] -2.05% | [5] -28.9% | [6] -21.6%

NC1(N)ON(c2ccc(C=O)cc2)C(c2ccc([N+](=O)[O-])cc2)S1 (stereo not drawn)
inactive: [1] 18.3% | [2] 8.45% | [3] 11% | [4] 16.3% | [5] -0.7% | [6] 16.7%

COc1ccc(C2OCCCO2)cc1
inactive: [1] 13.5% | [2] -19.1% | [3] -6.45% | [4] -34.4% | [5] -27.4% | [6] 4.45%

CC1=C[C@@H]2[C@@H](CC(CO)=C[C@H]3[C@@H]4C(C)(C)[C@]4(OCC(C)C)[C@H](OCC(C)C)[C@@H](C)[C@]23O)C1=O
inactive: [1] -13.7% | [2] -14.2% | [3] -55.5% | [4] -0.1% | [5] -69.2% | [6] -13.9%

O=[N+]([O-])c1cc(/C=N\NS(=O)(=O)c2ccc(Cl)cc2)c(O)c([N+](=O)[O-])c1
inactive: [1] 26.9% | [2] 7.2% | [3] 3.9% | [4] -1.35% | [5] 8.75% | [6] 8.6%

CN(Cc1cnc2nc(N)nc(N)c2n1)c1ccc(C(=O)NC(CCC(=O)NC(CCC(=O)NC(CCC(=O)NC(CCC(=O)O)C(=O)O)C(=O)O)C(=O)O)C(=O)O)cc1 (stereo not drawn)
inactive: [1] 42.8% | [2] -19.8% | [3] -35.9% | [4] -26.1% | [5] -41.6% | [6] -12.5%

CC1=CCC(C(C)(C)OCCCO)CC1 (stereo not drawn)
inactive: [1] 15.8% | [2] 14% | [3] -17.6% | [4] 10.7% | [5] 4.4% | [6] 22%

Cc1c[nH]c2nc(C)n(-c3ccccc3F)c(=N)c12
inactive: [1] -8.5% | [2] -2.75% | [3] -9.35% | [4] -8.7% | [5] -10.8% | [6] -0.95%

Cc1nc2ccccc2c(=O)n1C(C)(C)CCl
inactive: [1] 10.1% | [2] 30.6% | [3] 11.1% | [4] -14.7% | [5] 30.3% | [6] 19.9%

CCN(CC)c1ccc(N=Nc2nc(Cl)c(/C=C3\C(=O)c4ccccc4C3=C(C#N)C#N)s2)c(NC(C)=O)c1
inactive: [1] 18% | [2] 5.1% | [3] 14.2% | [4] -38.6% | [5] -12.8% | [6] -17.6%

CC(=O)/C(C)=C\C=C(\C)C(C)=O
inactive: [1] -7.2% | [2] -11.5% | [3] -16.2% | [4] -84.5% | [5] -0.45% | [6] -4.7%

CCOC(=O)CC1c2ccc(O)cc2OC(=O)C1c1ccc(N)cc1 (stereo not drawn)
inactive: [1] -29.1% | [2] -17.5% | [3] -14.8% | [4] -4.6% | [5] -19.2% | [6] -13.6%

Cc1cccc(C)c1C1=NCCN1
inactive: [1] 3.55% | [2] -8.95% | [3] -8.95% | [4] -39.2% | [5] -16.8% | [6] 1.65%

Cc1ccc2c(c1)C(=O)c1cc(C)cc(C(=O)O)c1-2
inactive: [1] -22.6% | [2] -5.05% | [3] 4.5% | [4] -40% | [5] 1.65% | [6] -16.7%

O=[N+]([O-])c1ccc(N/N=C2\C=CCCC2)c([N+](=O)[O-])c1
inactive: [1] -0.95% | [2] -11.9% | [3] -13% | [4] 15.3% | [5] -12.6% | [6] 17.1%

COc1cc(C2SCCCCCCCCCCSC(c3ccc(O)c(OC)c3)SCCCCCCCCCCS2)ccc1O (stereo not drawn)
inactive: [1] -24.6% | [2] -24.8% | [3] -29.2% | [4] -18.9% | [5] -30.2% | [6] -6.9%

COc1cccc(OC)c1OCC1CO1 (stereo not drawn)
inactive: [1] 6.95% | [2] 9.8% | [3] 0.2% | [4] -14.4% | [5] 2.3% | [6] 9.95%

CCc1c(C#N)c(=O)[nH]c(=O)n1CCN1CCN(C(=O)NCCCCCCNC(=O)N2CCN(CCn3c(CC)c(C#N)c(=O)[nH]c3=O)CC2)CC1
inactive: [1] 4.6% | [2] 2.55% | [3] -14.4% | [4] -23.6% | [5] 2.7% | [6] -26.1%

CCC(SC(CC)(CC(C)C)C(N)=O)C(N)=O (stereo not drawn)
inactive: [1] 4.1% | [2] -5.65% | [3] 15.8% | [4] -53% | [5] 6.9% | [6] -14.4%

O=C(O)CSCc1cc2c(O)c(c1)Cc1cc(CSCC(=O)O)cc(c1O)Cc1cc(CSCC(=O)O)cc(c1O)Cc1cc(CSCC(=O)O)cc(c1O)C2
inactive: [1] -6.9% | [2] -5.6% | [3] -6.55% | [4] 14.7% | [5] 43.8% | [6] -0.1%

Cn1c(=O)c2c(nc(C(c3ccccc3)c3ccccc3)n2C)n(C)c1=O
inactive: [1] -11.3% | [2] -25.5% | [3] -3.55% | [4] -33.5% | [5] 6.25% | [6] -18.6%

CSCCC(NC(=O)OC(C)(C)C)C(=O)NCCNc1ccc(NCCNC(=O)C(CCSC)NC(=O)OC(C)(C)C)c2c1C(=O)c1ccccc1C2=O (stereo not drawn)
inactive: [1] 19.4% | [2] 7.9% | [3] -24.2% | [4] 3.85% | [5] -9.5% | [6] -43.3%

Nc1nc(Cl)nc(Cl)n1
inactive: [1] -53.7% | [2] -59.5% | [3] -33% | [4] 3.75% | [5] -52.4% | [6] -12.2%

CCCCCCCCCCCCCCCCC(NC(C)=O)(C(=O)OCC)C(=O)OCC
inactive: [1] 23.9% | [2] 1.65% | [3] 20.9% | [4] 30.2% | [5] -1.25% | [6] 23.6%

Nc1nc(-c2ccccc2)ns1
inactive: [1] 4.9% | [2] -44.1% | [3] 1.4% | [4] 8.4% | [5] -17.8% | [6] -2.3%

OCC1CCCC(n2cnc3c(=S)nc[nH]c32)O1 (stereo not drawn)
inactive: [1] -8.4% | [2] -21.8% | [3] -20.2% | [4] -10.7% | [5] -42.2% | [6] 6.4%

O=S1(=O)CC(N2CCOCC2)C2=C(O1)c1sc(-c3ccccc3)nc1CC2 (stereo not drawn)
inactive: [1] -16.8% | [2] -7.45% | [3] 14.8% | [4] 14.3% | [5] -4.55% | [6] -3.95%

CCCCn1cnnc1NS(=O)(=O)c1cc(C)c(Cl)cc1SCC(=O)O
inactive: [1] -20.5% | [2] -5.25% | [3] 6.15% | [4] 0.4% | [5] -13.8% | [6] -5.5%

O=C1c2ccccc2N(Cc2cccc(F)c2)C2=NCCCC12 (stereo not drawn)
inactive: [1] -4.2% | [2] -39% | [3] 14.2% | [4] 0.35% | [5] 8.3% | [6] 0.35%

O=C(/C(=C\C(=O)c1cccs1)c1ccsc1)c1ccc(Br)cc1
inactive: [1] 1.2% | [2] -32% | [3] 11.2% | [4] -25.9% | [5] 14.5% | [6] -17.3%

COc1ccc(/C(Nc2ccccc2)=C(\CCl)c2ccccc2)cc1OC
inactive: [1] 6.5% | [2] 7.75% | [3] 34.5% | [4] 5.1% | [5] 44.4% | [6] 9.25%

Cn1c(=O)c2[nH]c(=S)n(C)c2n(C)c1=O
inactive: [1] 31.8% | [2] -8.35% | [3] -2% | [4] 11.2% | [5] -13.6% | [6] 15.5%

O=C(O)CCC(CCC(=O)O)(C(=O)O)c1ccccc1
inactive: [1] -20.1% | [2] -6.5% | [3] -8.75% | [4] -42.1% | [5] -1.65% | [6] -7.8%

Cc1c(-c2ccccc2)nnn1-c1ccc(F)c(Cl)c1
inactive: [1] -16.4% | [2] -27.1% | [3] -8.75% | [4] -10.4% | [5] 6.95% | [6] -12.4%

Nc1nc(=S)c2ncn(C3OC(COC(=O)c4ccc([N+](=O)[O-])cc4)C(OC(=O)c4ccc([N+](=O)[O-])cc4)C3OC(=O)c3ccc([N+](=O)[O-])cc3)c2[nH]1 (stereo not drawn)
inactive: [1] 3.35% | [2] 3.35% | [3] -2.65% | [4] -1.7% | [5] -5.65% | [6] 14.3%

— PubChem BioAssay (NCI)
